# Bioassay records (PubChem BioAssay)
# Jurkat NFkB inh: inhibitors of the PMA/ionomycin-induced NF-kB reporter in Jurkat cells. hit rate 0.53% among 330,000. AID 435003. PMA/ionomycin-induced NF-kB luciferase reporter, luminescence. inhibition, % at 4 µM; in the data active means inhibition above about 50%
# Bfl-1 A1 inh: inhibitors of the anti-apoptotic protein A1, read as caspase activation; MEF A1-2A-BIM cells, Caspase-Glo 3/7 luminescence, 3 h; percent of clofoctol response, vehicle zero; hit rate 0.066% among 330,000; AID 2462; caspase activation, % (concentration not given with the values);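 active means over half of replicate activation scores above 10%, or exactly half above 10 with the replicate mean above 10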
# 697 NFkB inh: inhibitors of the PMA/ionomycin-induced NF-kB reporter in 697 B cells; hit rate 0.33% among 330,000; 697 B-cell NF-kB luciferase reporter, 16 h; inhibition, % at 4 µM; in the data active means inhibition above about 35%
# Beta apoptosis: blocks beta cell apoptosis; protection from apoptosis, % (test concentration not listed); AID 435005; INS-1E cytokine-induced death, ATP luminescence, 48 h; percent of positive-control rescue, neutral wells zero; hit rate 0.8% among 300,000;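 active means Every replicate reaches about 75%, or at least half do and their mean reaches it too, limit read from the data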;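 further: 0% = cytokine-treated negative control wells and 100% = positive control rescue; higher means more ATP so stronger rescue from cytokine killing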
# NTR1 agonist: activates human neurotensin receptor 1; hit rate 0.17% among 330,000; activation, % at 20 µM; AID 493036; P30989; NTR1-U2OS beta-arrestin-GFP spot imaging, agonist mode;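 active means activation at or above 40% of the spot to cytoplasm intensity ratio, with at least 20 cells analyzed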;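 further: 0% = DMSO without peptide and 100% = 100 nM NTR1 peptide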
# Target sequence (P30989 whole entry, looked up): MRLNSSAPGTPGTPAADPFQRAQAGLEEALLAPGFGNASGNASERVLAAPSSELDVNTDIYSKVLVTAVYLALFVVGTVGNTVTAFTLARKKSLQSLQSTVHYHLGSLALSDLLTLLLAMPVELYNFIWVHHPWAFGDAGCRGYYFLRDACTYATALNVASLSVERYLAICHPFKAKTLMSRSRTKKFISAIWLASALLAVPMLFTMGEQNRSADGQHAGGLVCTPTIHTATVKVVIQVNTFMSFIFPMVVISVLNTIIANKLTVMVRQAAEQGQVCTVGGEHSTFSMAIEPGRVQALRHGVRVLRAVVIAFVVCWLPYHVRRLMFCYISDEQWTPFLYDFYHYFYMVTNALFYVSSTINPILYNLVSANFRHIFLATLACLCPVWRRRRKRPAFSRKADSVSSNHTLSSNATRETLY
# Mdm2-MdmX inh: human Mdm2/MdmX binding inhibition; O15151+Q00987; inhibition, % at 8 µM; hit rate 3% among 330,000; SaOS-2 split-luciferase Mdm2/MdmX complementation, luminescence;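 active means inhibition of at least 50% at 8 µM in the primary screen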
# NTR1 ag conf: confirmation of agonists of human NTR1; shares compounds with NTR1 agonist; NTR1-U2OS beta-arrestin-GFP translocation imaging; activation, % at 20 µM; hit rate 38% among 480; AID 504550;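 active means mean activation at 20 µM of at least 40%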;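 further: 0% = DMSO without peptide and 100% = 100 nM NTR1 peptide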
# The depositor's hits bear a star; . = no result given. Rows were chosen to be rich in hits. Some 3.8% of all compounds tested hit in one or more screens of this group.
SMILES,Jurkat NFkB inh,Bfl-1 A1 inh,697 NFkB inh,Beta apoptosis,NTR1 agonist,Mdm2-MdmX inh,NTR1 ag conf
Cc1ccc(S(=O)(=O)N2CCCCC2)cc1NC(=O)c1ccc(Br)o1,3,-1,15,3,0,-17,.
Cc1ccc(-c2ccc([C@H]3[C@@H]4C=CCC[C@@]4(C)C(=O)N3Cc3ccccc3)c(F)c2)cc1,14,0,18,5,3,39,.
COc1cc(C(=O)N/N=C/c2ccc(OC(=O)c3ccccc3Cl)cc2)ccc1O,-2,1,13,-3,49*,2,9
CCOC(=O)Cn1nc(NC(=O)c2ccc(C(=O)OC)cc2)cc1C,-12,1,-36,0,2,0,.
COC(=O)c1c(NC(=O)COC(=O)c2ccc(O)cc2)sc2c1CCCCC2,-21,0,-62,9,43*,2,33
O=C(O)C1=CC[C@@H](c2ccc(Cl)cc2)N(S(=O)(=O)c2ccc(Cl)cc2)[C@H]1c1ccccc1,22,-1,18,1,40*,-19,4
COCCCn1c(=NC(=O)c2ccccc2)c(C#N)cc2c(=O)n3cccc(C)c3nc21,-17,-1,5,11,50*,24,20
COC(=O)c1c(NC(=O)C2SC(=NC3CCCCC3)C(C(N)=O)=C2N)sc2c1CCCC2 (centres undefined),-7,1,11,1,43*,-13,17
O=C(CS(=O)(=O)Cc1ccccc1)NCc1ccccc1Cl,-3,0,-25,2,-1,-10,.
Cc1cc(C)n2nc(CC(=O)NNC(=O)COc3cccc(C)c3C)nc2n1,-7,0,-2,-5,1,19,.
OC(Cn1cncn1)(c1ccccc1)c1ccccc1,15,0,6,-6,55*,-35,-4
Cc1ccc(Nc2nc(C)c3c(n2)CC(C)CC3=O)c(C)c1 (centres undefined),-2,-1,-7,1,1,23,.
CN(C)S(=O)(=O)c1ccc(S(=O)(=O)NCc2cccs2)cc1,-15,1,8,-2,42*,29,-2
CC1N=C2c3ccccc3N=C(SCc3cc(=O)n4cc(Cl)ccc4n3)N2C1=O (centres undefined),2,-2,-10,-17,52*,49,4
COc1ccc(CCN2CC(C(=O)N(C)CC(=O)Nc3ccc(Cl)c(C(F)(F)F)c3)CC2=O)cc1OC (centres undefined),9,.,1,.,0,21,.
COC(=O)CN1C(=O)C2(C(C#N)=C(N)Oc3n[nH]c(-c4cccs4)c32)c2ccccc21 (centres undefined),13,1,7,-5,53*,-12,-3
COc1ccccc1/C=C\C=N\n1c(-c2ccc(Cl)cc2)n[nH]c1=S,5,-1,3,4,49*,32,9
CCn1c2c(c3cc(OCC(C)C)ccc31)CCCC2=O,8,3,28,-1,22,16,.
CC(C)c1nnc(NC(=O)CCC2CCCCC2)s1,-77,0,-7,-4,41*,9,33
CCOc1cc(/C=C2\C(=O)ON=C2C)ccc1OCc1ccccc1,-8,-1,20,4,60*,19,84*
CC(=O)/C(N=Nc1cc(C)ccc1O)=C(\C)O,0,0,11,1,0,-9,.
Cc1ccc(S(=O)(=O)CC(=O)Nc2cccc(C)n2)cc1,-9,0,9,-7,0,-30,.
O=C(CSc1ccc(Br)cc1)Nc1ccccc1N1CCOCC1,1,0,-20,-5,5,33,.
CCCN(CCC)CC(O)Cn1cc(/C=C/C(=O)c2cccs2)c2ccccc21 (centres undefined),.,0,.,-2,.,.,.
